Molecules are shown by their SMILES. Several values for one entry are separate records, joined by “and”; a condition that tells them apart may be missing. Identical values can stand only once. Compounds without any hit were thinned out: in the full panel of roughly 83,000, 20% have a hit.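 Step 1: grow cells in 96-well plates. Step 2: add test compound at a single concentration. Step 3: incubate 48 h. Step 4: record percent growth.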 Activity calls are given as the source filed them. How the source made its calls: active means growth percent below 10; inactive means the rest.

In this test the test system is MDA-MB-468 breast. Kind of test: NCI-60 one-dose screen, 48 h (100 = growth as untreated, 0 = no growth, -100 = all killed). The conditions noted are these: 10 µM unless noted.
As to `CCN1C(=O)N(CC)C2SC(N/N=C/c3cccs3)=NC21` (stereo not given), the growth is 32.4% (inactive). The figure for `CCOC(=O)c1ccc(-c2ccc3cc(OC)ccc3c2)nc1C` is 119% (inactive); for `Cc1ccc2c(c1)C(=O)/C(=C/c1cccc(F)c1)S2` it is 84.7% (inactive). The figure for `CN(C)c1ccc2nc3ccc(=[N+](C)C)cc-3oc2c1` is -15.4% (active); for `O=C(Nc1cccc(-c2cccc(F)c2)c1)C1CCN(Cc2cccc3cccnc23)CC1` it is 22.6% (inactive); for `Cc1nc2sc(C(=O)Nc3cccc(Br)c3)c(N)c2cc1C(O)c1ccccc1` (stereo not given) it is 11.9% (inactive).

As for `COc1ccc(C/C(C)=C(\c2ccc(Cl)cc2)c2ccc(OCCN3CCCCCC3)cc2)cc1`, the growth is 70.9% (inactive). To `CCCCCCCC/C=C\CCCCCCCC(=O)OCCCCCC` belongs 95.8% (inactive).

Take `O=C1C(=O)c2ccccc2C(O)=C1CCCc1ccc(C2CCCCC2)cc1`: the growth was 17.5% (inactive). To `Cc1nc2sc(C(=O)Nc3ccc(Br)cc3)c(N)c2cc1C(O)c1ccccc1` (stereo not given) belongs 12.7% (inactive). Take `COc1cc(/C=C2\COc3ccc(-c4ccccc4)cc3C2=O)cc(OC)c1`: the growth was 69.3% (inactive). Regarding `C[C@@H]1CC[C@@H]2[C@@H]1[C@H](OC(=O)c1ccc3ccccc3c1)[C@]1(C3CCCCC3)C[C@@H](OC(=O)CO)[C@@]2(C)O1`, the growth was 63.6% (inactive). To `O=S(=O)(Nc1ccc(-n2cnc3cc(-c4ccc(O)cc4)ccc32)cc1)c1ccccc1` belongs 100% (inactive); to `CCCCCOC(=O)Nc1nc(=O)n(C2O[C@H](C)[C@@H](O)[C@H]2O)cc1F` (stereo not given in full), 99.1% (inactive); to `COc1ccc(CCN2C(=O)CSC2=S)cc1OC`, -2.77% (active). For the compound `Cc1cc(NCCCNc2ccnc3cc(Cl)ccc23)nc(N2CCN(C)CC2)n1`, the growth is 65.4% (inactive). To `CN1CCN(c2ccc3c(C(N)=O)c(NC(=O)c4ccc(C(C)(C)C)cc4)sc3c2)CC1` belongs 90.7% (inactive); to `CNC(=O)c1cc(Oc2ccc3nc(NC(=O)Nc4ccc(N5CCC(N(C)C)CC5)cc4)sc3c2)ccn1`, 76.3% (inactive). To `Cc1c2cnccc2c(C)c2c1c1cc(C#N)ccc1n2C` belongs -46.9% (active); to `CN(C)CC(=O)c1ccc2cc(Br)c3ccccc3c2c1`, 72.1% (inactive). To `O=C(Nc1ccc(I)cc1F)c1cc(Cl)ccc1O` belongs -1.5% (active); to `O=C(NCc1ccccc1)/C(=C/c1ccccc1)NC(=O)c1ccccc1`, 93.9% (inactive); to `O=C(N/N=C/C=C/c1ccc([N+](=O)[O-])o1)c1cc2ccccc2cc1O`, -65% (active). `CCN(CC)CCSCCCNc1c(C)cnc2cc(Cl)ccc12`: the growth was 85.6% (inactive).

As for `Cc1cc(-c2cc(O)ccc2Cl)cc2nnc(Nc3ccc(OCCN4CCCC4)cc3)nc12`, the growth was -69.4% (active). The figure for `CC(=O)c1cccc(Nc2ncnc3ccc(NC(=O)c4ccco4)cc23)c1` is 60.2% (inactive); for `CCCCCCCC/C=C\CCCCCCCCOc1cccc(CC(=O)NCC[N+](C)(C)C)c1` it is 93.1% (inactive). To `O=S1(=O)CC(Br)C(Br)C1` (stereo not given) belongs 37% (inactive) and 75.6% (inactive). To `CNCc1cccc2c1OCCOCCOCCN(C)S(=O)(=O)c1ccc(cc1)-c1cnc(N)c(n1)C(=O)N2` belongs 68.5% (inactive). Consider `COc1ccc2nc3ccccc3c(NCCNCCO)c2c1`, for which the growth was -72.9% (active). To `Nc1nc(Nc2ccc(Cl)cc2)nn1S(=O)(=O)c1ccc(-c2ccc(F)cc2)cc1` belongs 96.2% (inactive); to `O=C1NC(=O)C(c2cnc3ccccn23)=C1c1cn2c3c(cc(F)cc13)CN(C(=O)N1CCCCC1)CC2`, 47.6% (inactive). The figure for `N#Cc1nc(-c2ccccc2)oc1S(=O)(=O)N1CCOCC1` is 71.2% (inactive). To `O=C(/C=C/c1ccccc1)c1ccc(-n2cc(CN3CCN(c4cc5c(cc4F)c(=O)c(C(=O)O)cn5C4CC4)CC3)nn2)cc1` belongs 66% (inactive). As for `O=[N+]([O-])c1ccc(N=Nc2ccc(O)c3ccccc23)cc1`, the growth was 26.7% (inactive).

As for `COc1ccc(/C=C/c2nc(N3CCOCC3)c3nc(Cl)c(Cl)cc3n2)cc1OC`, the growth is 101% (inactive).

As for `C(=N\Nc1ncc(-c2cc3cc4c(cc3o2)OCO4)s1)/c1ccco1`, the growth is 27.3% (inactive). Turning to `O=Cc1ccc2nc(C(Cl)(Cl)Cl)ccc2c1`, the growth is 95.2% (inactive). On to `Cc1cc2c([nH]1)CSc1cc(S(=O)(=O)c3ccccc3)c(=O)[nH]c1-2`, for which the growth was 24% [100 µM] (inactive).

Turning to `COC(=O)CC[C@@H](C)[C@H]1CC[C@H]2C3CC[C@@H]4C[C@@H]5CC[C@]4(C)[C@@]3(O5)[C@H](Br)[C@@H](Br)[C@]12C` (stereo not given in full), the growth was 99.5% (inactive).

Values taken from PubChem BioAssay (NCI).
